A short description of experiment [1]: liver-stage malaria parasite growth inhibition, primary screen, cell-based, HepG2, luciferase luminescence, HepG2 viability (AID 624349).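 Note: 100% = mean of DMSO negative control wells on the same plate.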 The note with it: P. berghei liver stage in HepG2, luciferase luminescence, concentration not given here; parasite load remaining: stronger effect = lower value; viability: measured here: HepG2 viability without parasites.
Experiment [2] in a line: differential killing of epithelial or mesenchymal cells, primary screen, imaging, PC-3E GFP, TEM4-18 mCherry, co-culture (AID 1345086;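 active = compounds killing one labelled cell type while sparing the other, by normalised counts and ratio limits, not self-fluorescent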;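 for all read-outs here: cells exposed to compound for 72 h before imaging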;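 for red/green cell ratio (normalised): normalised mesenchymal count divided by normalised epithelial count so high means epithelial killing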). As to conditions: imaging cell counts, at 1 µM; for red/green cell ratio (normalised): actives lie on both sides, counts scaled to control wells, 1 = unselective.
A short description of experiment [3]: sensitizers of A549 cells to miR-34 induction, primary screen, imaging, A549 dox-inducible miR-34, nuclei and caspase counts (AID 1347080;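 active = compounds whose cell count with miR-34 switched on is under 0.7 times the count with it off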). As to conditions: A549 miR-34 inducible, Hoechst nuclei count, 48 h.
Experiment [4] in a line: viability rescue of complex I mutant cybrids, primary screen, cell-based, galactose medium, ATP luminescence (AID 1645843;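 active = z-score of at least 1.8 in each of two replicates, scored against plate mean and spread of sample wells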;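 note: positive z means more ATP and so rescue of galactose-driven cybrid death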). The note with it: complex I mutant cybrid cells, 72 h, stronger effect = higher value.
Experiment [5] can be described thus: polyglutamine-triggered caspase-3 activation inhibitors, cell-based (AID 1583). The note with it: polyglutamine-induced caspase-3 activation, cell assay; stronger effect = higher value;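 tested at 10 µM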.
Experiment [6] in a line: suppressors of polyQ aggregation in yeast, 75Q-TubU reporter (AID 1593). The note with it: Yeast 75Q polyglutamine aggregation reporter.
Experiment [7] can be described thus: rescue of polyQ-huntingtin neuronal dysfunction in worms, whole organism, C. elegans mechanosensory neurons, N-terminal huntingtin (AID 1599). As to conditions: touch response, stronger effect = higher value.
Experiment [8] in a line: inhibitors of mitochondrial cytochrome c release, biochemical, purified mitochondria (AID 1603).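 Note: mouse liver mitochondria challenged with calcium chloride; signal normalized to the plate average as 100%.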 The note with it: stronger effect = lower value.
Experiment [9] can be described thus: inhibitors of polyQ protein aggregation (AID 1604). As to conditions: polyglutamine-induced protein aggregation inhibition assay; stronger effect = higher value; tested at 2.5 µM.
A short description of experiment [10]: enhancers of glutamate uptake in motor neurons, MN-1 cell line (AID 1612).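 Note: tested at 1 µM final; 0% = mean of DMSO vehicle wells on each plate; positive means more glutamate uptake than control and negative means less.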 The note with it: MN-1 motor neuron cells, stronger effect = higher value.
Experiment [11] can be described thus: reducers of polyQ inclusions in PC12 cells, cell-based, NGF-treated PC12, GFPQ80 (AID 1614).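 Note: lower means fewer inclusions and 0 means no inclusions at all.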 The note with it: PC12 NGF-treated GFP-polyQ80 inclusion reduction.
Experiment [12] can be described thus: suppressors of polyglutamine aggregation in yeast, 75Q-TubH (AID 1616). As to conditions: S. cerevisiae 75Q-TubH polyglutamine aggregation suppression; stronger effect = higher value.
The mark [13] stands for this setting: measured here: epithelial PC-3E GFP cell survival.
The mark [14] stands for this setting: measured here: mesenchymal TEM4-18 mCherry cell survival.
[15] abbreviates: stronger effect = lower value, cell number ratio, induced over uninduced.
Setting [16] is: measured here: relative caspase fold change +Dox/-Dox.
Where [17] appears, read: measured here: total cells with miR-34 induction, stronger effect = lower value.
Where [18] appears, read: measured here: total cells without miR-34 induction.

This note sets out measurements from PubChem BioAssay.

One may read the viability as a read-out of living cells in per cent, often relative to untreated cells. As a reminder, the inhibition is the drop in the measured response relative to a control, in per cent.

Values joined by “and” are separate entries in the source; they are usually repeats but may differ in a detail not shown here. Equal entries are not always repeated. For some of these results: Potency and affinity values are given separately. More than one record can exist for a structure, and the calls need not agree. Active and inactive are the calls of the source. Cut-off read from the data, not from the text of the source, unless noted: active = parasite load remaining mostly below about 12% (no sharp cut-off); inactive = mostly above about 10%. Bridge positions count the residues as written; N and C are the ends. Square brackets hold non-standard residues; d marks the D form. Peptide text beside a SMILES is read from it. * marks the point of attachment. ξ: configuration not given here. ξDab(CH2SO3H) = NC(CCNCS(=O)(=O)O)C(=O)O; Heptanoyl(6-Me) = CC(C)CCCCC(=O)*; Dab = NCC[CH](N)C(=O)O

As to `C[C@]12CCC3c4ccc(OS(=O)(=O)O)cc4CCC3C1CCC2=O` (stereo partly specified), the parasite load remaining in experiment [1] is 45.1% (inactive). In addition, the viability in experiment [1] is 102%. Besides, in experiment [2], the red/green cell ratio (normalised) is 0.91 (inactive). Also, the normalised cell number was 0.94 in [2] (setting [13]) and 0.86 in [2] (setting [14]). For the same compound, the fold change in [3] (setting [15]) is 0.918 (inactive) and 0.865 (inactive); in experiment [3] (setting [16]), 1.03 and 4.55. Moreover, the cell count is 9150 and 11800 in experiment [3] (setting [17]); 9970 and 13700 in experiment [3] (setting [18]). Besides, the z-score in experiment [4] is 0.9 (inactive).

For `C[C@]12CCC3c4ccc(O)cc4CCC3C1C[C@@H](O)[C@@H]2O` (stereo partly specified), the inhibition in [5] is -10.9%. This compound showed a score in [6] of 0.64. The same compound gave a rescue above control in [7] of 0.35. Besides, the cytochrome c release ratio in [8] was found to be 0.85. In [9], the inhibition of aggregation amounted to 84.5%. The glutamate uptake change in experiment [10] was -5.15%. Besides, the inclusion score in experiment [11] is 2. Besides, the aggregation suppression score in experiment [12] was found to be 0.718. Further, in experiment [1], the parasite load remaining is 84.5% (inactive) and 67.1% (inactive). For the same compound, in experiment [1], the viability was 72.3% and 96.2%. For the same compound, the red/green cell ratio (normalised) in experiment [2] was 0.95 (inactive). The normalised cell number turned out to be 1 in experiment [2] (setting [13]) and 0.95 in experiment [2] (setting [14]). Further, the fold change in [3] (setting [15]) was 0.868 (inactive); in experiment [3] (setting [16]), 1.18. Further, the values for the cell count in experiment [3] (setting [17]) and in [3] (setting [18]) were 11100 and 12800, respectively.

Turning to `CC[C@H]1CN2CCc3cc(OC)c(OC)cc3C2C[C@@H]1CC1NCCc2cc(OC)c(OC)cc21` (stereo partly specified), the inhibition in experiment [5] is 43.8%. Moreover, the score in experiment [6] stood at 1.69. The compound also came in with a rescue above control in [7] of -0.41. Further, in [8], the cytochrome c release ratio came to 1.03. This compound showed an inhibition of aggregation in experiment [9] of 67.5%. Besides, in [10], the glutamate uptake change is -39.3%. In [12], the aggregation suppression score came to 1.03. Moreover, in experiment [1], the parasite load remaining was -0.06% (active) and -0.06% (inactive). The viability in experiment [1] is 69.1% and 43.7%. In addition, the red/green cell ratio (normalised) in experiment [2] was 0.69 (inactive). Also, the normalised cell number in experiment [2] (setting [13]) stood at 0.22; in [2] (setting [14]) it was 0.15. In addition, the fold change was 1.07 (inactive) in experiment [3] (setting [15]) and 1.51 in experiment [3] (setting [16]). The cell count worked out at 2470 in experiment [3] (setting [17]) and 2320 in experiment [3] (setting [18]).

Turning to `C[C@H](CCC(=O)O)[C@H]1CCC2C3C(CC[C@@]21C)[C@@]1(C)CC[C@@H](O)C[C@H]1C[C@@H]3O` (stereo partly specified), the inhibition in experiment [5] was 20.5%. This compound had a score in experiment [6] of -0.02. The compound also registered a rescue above control in experiment [7] of 3.58. Besides, the cytochrome c release ratio in experiment [8] was 1.17. This compound yielded an inhibition of aggregation in [9] of 66.7%. Besides, the glutamate uptake change in experiment [10] is -4.34%. Further, the inclusion score in experiment [11] was determined as 2. Besides, in [12], the aggregation suppression score was found to be 0.256. Besides, the parasite load remaining in experiment [1] is 50.6% (inactive) and 45.5% (inactive). Besides, the viability in [1] was 77.3% and 94.5%. The red/green cell ratio (normalised) in [2] was 1.02 (inactive). Also, the normalised cell number in experiment [2] (setting [13]) amounted to 1.05; in experiment [2] (setting [14]), 1.08. The fold change in experiment [3] (setting [15]) is 0.898 (inactive); in experiment [3] (setting [16]) it was 1.12. In addition, the cell count in experiment [3] (setting [17]) is 11500; in [3] (setting [18]) it was 12900.

Consider `CCC(C)C1NC(=O)C(CCNCS(=O)(=O)O)NC(=O)C(NC(=O)C(CCNCS(=O)(=O)O)NC(=O)C(NC(=O)C(CCNCS(=O)(=O)O)NC(=O)CCCCC(C)C)C(C)O)CCNC(=O)C(C(C)O)NC(=O)C(CCNCS(=O)(=O)O)NC(=O)C(CCNCS(=O)(=O)O)NC(=O)C(C(C)CC)NC1=O` (stereo unspecified) ({Heptanoyl(6-Me)}-[ξDab(CH2SO3H)]T[ξDab(CH2SO3H)][Dab][ξDab(CH2SO3H)]II[ξDab(CH2SO3H)][ξDab(CH2SO3H)]T; lactam 4-C; configuration not given here), for which, in experiment [5], the inhibition was 16.7%. The same compound came in with a score in experiment [6] of 0.3. The compound also came in with a rescue above control in experiment [7] of 0. Further, the cytochrome c release ratio in experiment [8] amounted to 1.4. Besides, the inhibition of aggregation in [9] came out at 59.3%. In addition, in experiment [10], the glutamate uptake change is -9.16%. In experiment [12], this compound displayed an aggregation suppression score of 0.253. Also, in [1], the parasite load remaining is 124% (inactive) and 57.4% (inactive). For the same compound, the viability in experiment [1] is 68.9% and 92.3%. Further, the red/green cell ratio (normalised) in experiment [2] was 1.41 (inactive). Moreover, the normalised cell number in experiment [2] (setting [13]) is 1.02; in experiment [2] (setting [14]), 1.44. Besides, the values for the fold change in [3] (setting [15]) and in [3] (setting [16]) were 0.942 (inactive) and 0.679, respectively. Moreover, the cell count turned out to be 11200 in [3] (setting [17]) and 11900 in experiment [3] (setting [18]).
